Test in all cases: HT-SELEX; high values mean tight binding
Holding throughout (details): protein: recombinant; vector His6-GST; dsDNA, one strand shown

The target in one assay is T1, SALL4 ZFC4 WT (HT-SELEX) (Mus musculus, UniProt Q8BX22 870-940).
T1 sequence: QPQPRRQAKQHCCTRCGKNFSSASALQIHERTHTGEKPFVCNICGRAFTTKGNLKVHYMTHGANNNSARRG
The essentials:
(§1)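 In triplicate selections of up to 6 cycles, purified recombinant mouse SALL4 zinc finger cluster 4 (residues 870–940, 1 µg) was incubated 10 min at room temperature with library DNA (1.5 µg, then 200 ng) in 100 µl of 10 mM Tris–HCl pH 7.5, 50 mM NaCl, poly(dI-dC) and DTT, and complexes were captured on Ni2+ beads, washed and PCR-amplified. Sequencing was done on MiSeq with scanning for 6-mers. The binding signal is each canonical k-mer's read fraction, reported as fold change against the initial random library.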

The target in assay [1] is T2, SALL4 ZFC4 R900W (HT-SELEX) (Mus musculus, UniProt Q8BX22 870-940, R900W).
T2 sequence: T1 sequence with R31W
The procedure, abridged:
as §1

Assay [2] deals with T3, SALL4 ZFC4 G921D (HT-SELEX) (Mus musculus, UniProt Q8BX22 870-940, G921D).
T3 sequence: T1 sequence with G52D
The procedure, abridged: as §1

Residue numbers refer to the chain shown, from its start.

Regarding AGTTCG, the values for the binding signal (in the assay with SALL4 ZFC4 WT (HT-SELEX); in assay [1]; in assay [2]) were 0.647 ± 0.0383 fold-change vs cycle 0, 0.741 ± 0.0101 fold-change vs cycle 0 and 0.828 ± 0.0183 fold-change vs cycle 0, respectively.

Regarding AATGCT, the figures for the binding signal (with SALL4 ZFC4 WT (HT-SELEX); in assay [1]; in assay [2]) were 1.15 ± 0.0126 fold-change vs cycle 0, 1.19 ± 0.0201 fold-change vs cycle 0 and 1.225 ± 0.011 fold-change vs cycle 0, respectively.

Take AGACTC: the results for the binding signal (with SALL4 ZFC4 WT (HT-SELEX); in assay [1]; in assay [2]) were 0.806 ± 0.0153 fold-change vs cycle 0, 0.928 ± 0.0387 fold-change vs cycle 0 and 1.01 ± 0.0334 fold-change vs cycle 0, respectively.

Take AGCGAG: the binding signal with SALL4 ZFC4 WT (HT-SELEX) amounted to 0.337 ± 0.0112 fold-change vs cycle 0; in assay [1], 0.393 ± 0.0228 fold-change vs cycle 0; in assay [2], 0.519 ± 0.0797 fold-change vs cycle 0.

ACTATC: the binding signal came out at 1.35 ± 0.0436 fold-change vs cycle 0 in the assay with SALL4 ZFC4 WT (HT-SELEX), 1.45 ± 0.0712 fold-change vs cycle 0 in assay [1] and 1.39 ± 0.1 fold-change vs cycle 0 in assay [2].

As for ATTAAA, the binding signal is 3.73 ± 0.281 fold-change vs cycle 0 with SALL4 ZFC4 WT (HT-SELEX), 2.54 ± 0.18 fold-change vs cycle 0 in assay [1] and 2.14 ± 0.26 fold-change vs cycle 0 in assay [2].

In the case of CAAATC, the binding signal with SALL4 ZFC4 WT (HT-SELEX) worked out at 1.1 ± 0.0172 fold-change vs cycle 0; in assay [1], 1.18 ± 0.0162 fold-change vs cycle 0; in assay [2], 1.21 ± 0.0283 fold-change vs cycle 0.

On to AGATCC, for which the binding signal with SALL4 ZFC4 WT (HT-SELEX) amounted to 0.821 ± 0.0254 fold-change vs cycle 0; in assay [1] it was 0.949 ± 0.0348 fold-change vs cycle 0; in assay [2] it was 1.045 ± 0.00383 fold-change vs cycle 0.

Take CCCTGA: the binding signal is 0.494 ± 0.0131 fold-change vs cycle 0 in the assay with SALL4 ZFC4 WT (HT-SELEX), 0.574 ± 0.0156 fold-change vs cycle 0 in assay [1] and 0.665 ± 0.0261 fold-change vs cycle 0 in assay [2].

For the sequence GTTAGA, the binding signal with SALL4 ZFC4 WT (HT-SELEX) was found to be 1.3 ± 0.0316 fold-change vs cycle 0; in assay [1] it was 1.47 ± 0.0186 fold-change vs cycle 0; in assay [2] it was 1.41 ± 0.0651 fold-change vs cycle 0.

With ACCGTC, the binding signal in the assay with SALL4 ZFC4 WT (HT-SELEX) was determined as 0.344 ± 0.0295 fold-change vs cycle 0; in assay [1] it was 0.418 ± 0.0372 fold-change vs cycle 0; in assay [2], 0.528 ± 0.0646 fold-change vs cycle 0.

With CTTGTC, the figures for the binding signal (with SALL4 ZFC4 WT (HT-SELEX); in assay [1]; in assay [2]) were 0.741 ± 0.0177 fold-change vs cycle 0, 0.888 ± 0.0216 fold-change vs cycle 0 and 0.915 ± 0.0332 fold-change vs cycle 0, respectively.

CATTAG: the binding signal with SALL4 ZFC4 WT (HT-SELEX) amounted to 1.317 ± 0.00537 fold-change vs cycle 0; in assay [1], 1.45 ± 0.0172 fold-change vs cycle 0; in assay [2], 1.39 ± 0.0502 fold-change vs cycle 0.

For ATCAGA, the binding signal was 1.37 ± 0.0717 fold-change vs cycle 0 in the assay with SALL4 ZFC4 WT (HT-SELEX), 1.43 ± 0.0639 fold-change vs cycle 0 in assay [1] and 1.38 ± 0.109 fold-change vs cycle 0 in assay [2].

As for CATTAC, the binding signal amounted to 1.43 ± 0.0799 fold-change vs cycle 0 in the assay with SALL4 ZFC4 WT (HT-SELEX), 1.52 ± 0.113 fold-change vs cycle 0 in assay [1] and 1.41 ± 0.113 fold-change vs cycle 0 in assay [2].

Turning to ATAACG, the figures for the binding signal (with SALL4 ZFC4 WT (HT-SELEX); in assay [1]; in assay [2]) were 1.39 ± 0.0783 fold-change vs cycle 0, 1.3 ± 0.0579 fold-change vs cycle 0 and 1.23 ± 0.0819 fold-change vs cycle 0, respectively.

Turning to CCCTAA, the figures for the binding signal (with SALL4 ZFC4 WT (HT-SELEX); in assay [1]; in assay [2]) were 0.849 ± 0.0207 fold-change vs cycle 0, 0.947 ± 0.00994 fold-change vs cycle 0 and 0.952 ± 0.0492 fold-change vs cycle 0, respectively.

On to TCTAGA, for which the binding signal with SALL4 ZFC4 WT (HT-SELEX) stood at 1.32 ± 0.134 fold-change vs cycle 0; in assay [1], 1.49 ± 0.119 fold-change vs cycle 0; in assay [2], 1.41 ± 0.147 fold-change vs cycle 0.

For the sequence CGTCTA, the binding signal with SALL4 ZFC4 WT (HT-SELEX) was 0.63 ± 0.0233 fold-change vs cycle 0; in assay [1], 0.702 ± 0.0194 fold-change vs cycle 0; in assay [2], 0.79 ± 0.0202 fold-change vs cycle 0.

On to AGGGCA, for which the values for the binding signal (with SALL4 ZFC4 WT (HT-SELEX); in assay [1]; in assay [2]) were 0.305 ± 0.031 fold-change vs cycle 0, 0.354 ± 0.00942 fold-change vs cycle 0 and 0.51 ± 0.0852 fold-change vs cycle 0, respectively.

In the case of CCACCA, the figures for the binding signal (with SALL4 ZFC4 WT (HT-SELEX); in assay [1]; in assay [2]) were 0.417 ± 0.0318 fold-change vs cycle 0, 0.471 ± 0.033 fold-change vs cycle 0 and 0.582 ± 0.0561 fold-change vs cycle 0, respectively.

With AGTGCA, the binding signal in the assay with SALL4 ZFC4 WT (HT-SELEX) turned out to be 0.627 ± 0.0465 fold-change vs cycle 0; in assay [1] it was 0.704 ± 0.0363 fold-change vs cycle 0; in assay [2], 0.802 ± 0.0221 fold-change vs cycle 0.

As for GGTCAA, the binding signal was 0.661 ± 0.0198 fold-change vs cycle 0 in the assay with SALL4 ZFC4 WT (HT-SELEX), 0.78 ± 0.0273 fold-change vs cycle 0 in assay [1] and 0.867 ± 0.0299 fold-change vs cycle 0 in assay [2].

CGTTTC: the binding signal with SALL4 ZFC4 WT (HT-SELEX) is 0.628 ± 0.029 fold-change vs cycle 0; in assay [1], 0.738 ± 0.0101 fold-change vs cycle 0; in assay [2] it was 0.794 ± 0.021 fold-change vs cycle 0.

Take TCTACA: the figures for the binding signal (in the assay with SALL4 ZFC4 WT (HT-SELEX); in assay [1]; in assay [2]) were 1.24 ± 0.0179 fold-change vs cycle 0, 1.33 ± 0.0358 fold-change vs cycle 0 and 1.29 ± 0.0644 fold-change vs cycle 0, respectively.

On to AGATCG, for which the binding signal in the assay with SALL4 ZFC4 WT (HT-SELEX) stood at 0.674 ± 0.0467 fold-change vs cycle 0; in assay [1], 0.774 ± 0.0175 fold-change vs cycle 0; in assay [2] it was 0.926 ± 0.0361 fold-change vs cycle 0.

Take CCGTAC: the binding signal in the assay with SALL4 ZFC4 WT (HT-SELEX) was 0.377 ± 0.0221 fold-change vs cycle 0; in assay [1], 0.458 ± 0.015 fold-change vs cycle 0; in assay [2] it was 0.544 ± 0.0408 fold-change vs cycle 0.

On to AAACGC, for which the binding signal with SALL4 ZFC4 WT (HT-SELEX) is 0.392 ± 0.00979 fold-change vs cycle 0; in assay [1] it was 0.449 ± 0.0166 fold-change vs cycle 0; in assay [2], 0.58 ± 0.0501 fold-change vs cycle 0.

On to CAAACG, for which the binding signal was 0.563 ± 0.00697 fold-change vs cycle 0 in the assay with SALL4 ZFC4 WT (HT-SELEX), 0.704 ± 0.014 fold-change vs cycle 0 in assay [1] and 0.777 ± 0.055 fold-change vs cycle 0 in assay [2].

Turning to AGTTCC, the binding signal turned out to be 0.848 ± 0.0309 fold-change vs cycle 0 with SALL4 ZFC4 WT (HT-SELEX), 0.972 ± 0.0535 fold-change vs cycle 0 in assay [1] and 0.98 ± 0.0319 fold-change vs cycle 0 in assay [2].

Source of the values: PMC9838217, “Structure of SALL4 zinc finger domain reveals link between AT-rich DNA binding and Okihiro syndrome”.
